Growth data for 39 compounds are collected here from PubChem BioAssay (NCI).

Each structure is given as a SMILES string. About 83,000 compounds went through this panel and 20% of them were active in at least one assay; those are over-represented in the sample as a whole.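 Assay: single dose, 48 h. Readout: percent growth (0 = no net growth; negative = cell death). Active: <10.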 Calls of active or inactive are those of the source.

The first experiment relates to OVCAR-3 ovarian. Kind of experiment: NCI-60 one-dose screen, 48 h (100 = growth as untreated, 0 = no growth, -100 = all killed). Conditions: 10 µM unless noted.
For the compound `CS(=O)(=O)Nc1ccc(C(=O)NC(C(=O)NO)c2ccc(-c3cccc(F)c3)cc2)cc1` (stereo not drawn), the growth was 64.7% (inactive).
Still for that read-out and setting: next, `COc1cccc2c1C=C1CCCCC3=Cc4c(OC)cccc4OC13O2`: 14.2% (inactive).
On the same count and under the same terms, the value for `COc1cccc(/C(C#N)=C/c2nc3c(N4CCOCC4)nc(Cl)nc3n2C)c1` was -78.7% (active); that for `NCCOc1ncccc1/C=C1\c2ccccc2-c2ccc(F)cc21` was 36.7% (inactive).
For the compound `Cc1ccc2cccc(Oc3ccc(Nc4ncnc5onc(-c6ccccc6)c45)cc3)c2n1`, the growth was 93.8% (inactive).
The same measure, in the same setting: next, `CCN1C(=O)N(c2ccccc2)C2Nn3c(s/c(=C4\C(=O)N(C(C)C)c5ccccc54)c3=O)=NC21` (stereo not drawn): 117% (inactive).
Turning to `c1ccc2c(c1)oc1cc3sccc3nc12`, the growth was 107% (inactive).
With `O=C1/C(=C/c2cccc(O)c2)COc2ccc(O)cc21`, the growth is 55.5% (inactive).
Still for that read-out and setting: next, `COc1cccc(C(=O)Cn2cc(/C=C(\C#N)S(=O)(=O)c3ccccc3)c3ccccc32)c1`: 103% (inactive); `CCOC(=O)C1=C(C)N=c2s/c(=C\c3ccccc3O)c(=O)n2C1c1ccc(OC)c2ccccc12` (stereo not drawn): 10.1% (inactive).
Take `Cn1c(/C=C(\C#N)c2ccccc2)nc2c(N3CCOCC3)nc(Cl)nc21`: the growth was -91.8% (active).
Turning to `O=S(=O)(Nc1ncccn1)c1ccc(NC2Nc3nc4ccccc4nc3S2)cc1` (stereo not drawn), the growth is 109% (inactive).
Consider `COC(=O)C1(C)CCC[C@]2(C)[C@H]3C[C@H]4C(C(C)C)=C[C@]3(CC[C@@H]12)[C@H]1[C@@H]4[C@@H](OCC#CCN2CCOCC2)CC[C@@H]1OCC#CCN1CCOCC1` (stereo partly drawn), for which the growth was 86.3% (inactive).
Still for that read-out and setting: next, `O=c1c2cc(F)ccc2sc2c(Nc3ccncc3)nc3ccccc3c12`: 36.5% (inactive); `Cc1c(-c2noc(-c3ccc([N+](=O)[O-])cc3)n2)no[n+]1[O-]`: 94.4% (inactive); `O=C(c1ccccc1)N(CCc1ccc(Cl)cc1)C(=S)N(C(=O)c1ccccc1)c1ccccc1`: 104% (inactive).
Still for that read-out and setting: next, `Cc1cc2c(c(C)c1Cl)C(=O)/C(=C/c1cccc([N+](=O)[O-])c1)O2`: 107% (inactive); `CCN1C(=O)N(CC)C2C1NC(=S)N2/N=C/C=C/c1ccccc1OC` (stereo not drawn): 16.6% (inactive); `O=C1Nc2ccccc2/C1=C/c1cccs1`: 90.5% (inactive).
On the same count and under the same terms, next, `COC(=O)/C(=C\c1c(-c2ccccc2)[nH]c2ccccc12)S(C)(=O)=O`: -46% (active).
For `C#CCn1cc(C=C2C(=O)N(C)C(=O)N(C)C2=O)c2cc(Cl)ccc21`, the growth was 108% (inactive).
Same read-out and setting: next, `COc1ccc2occ(C3=C(c4c[nH]c5ccccc45)C(=O)NC3=O)c2c1`: 26.8% (inactive).
On the same count and under the same terms, the value for `O=C1/C(=C/c2ccc(O)cc2)COc2ccc(O)c(O)c21` was -8.96% (active); that for `N#C/C(=C\c1c(-c2ccccc2)[nH]c2ccccc12)C(=O)c1ccccc1` was -7.05% (active).
Still for that read-out and setting: the value for `CCCN1CCN(c2ccc3nc(-c4ccc5nc(-c6cc(OC)ccc6OC)[nH]c5c4)[nH]c3c2)CC1` was 122% (inactive); that for `O=C(NN1C(=O)CSC1c1ccc(Cl)cc1)c1[nH]c2ccc(F)cc2c1-c1ccccc1` (stereo not drawn) was 47.9% (inactive).
On to `O=Cc1cc2ccccc2nc1Nc1nccs1`, for which the growth is 55.2% (inactive).
Turning to `COC(=O)/C(=C\c1c(C)[nH]c2ccccc12)S(=O)(=O)c1ccccc1`, the growth was -19.8% (active).
In the case of `COC(=O)C1(C)COP(=O)(Nc2ccc(OC)cc2)OC1` (stereo not drawn), the growth was 107% (inactive).
For `O=c1c2cccc(F)c2sc2c(N3CCNCC3)nc3ccccc3c12`, the growth is 30.9% (inactive).
The same measure, in the same setting: the value for `CCOc1ccc2nc(C)cc(Nc3ccc(Br)cc3)c2c1` was 107% (inactive); that for `COc1cccc2c(=O)c3c(sc12)c(NCCCNCCO)nc1ccccc13` was 54.6% (inactive).
The same measure, in the same setting: next, `O=c1c(-c2nc3ccccc3[nH]2)cc2ccccc2n1Cc1cn(Cc2ccc(N3CCOCC3)cc2)nn1`: 83.5% (inactive); `Nc1nc(-c2cnccn2)nn1-c1nc2ccccc2s1`: 108% (inactive).
On the same count and under the same terms, next, `NCCNc1nc2ccccc2c2c(=O)c3cc(F)cc(Cl)c3sc12`: -88.6% (active); `CNCCNc1nc2ccccc2c2c(=O)c3cccc(OC)c3sc12`: 29.4% (inactive).

Another experiment has as its system HS 578T breast. Described as above. The note with it: 10 µM unless noted.
As to `CS(=O)(=O)Nc1ccc(C(=O)NC(C(=O)NO)c2ccc(-c3cccc(F)c3)cc2)cc1` (stereo not drawn), the growth is 73% (inactive).
In the case of `COc1cccc2c1C=C1CCCCC3=Cc4c(OC)cccc4OC13O2`, the growth was 42.8% (inactive).
Still for that read-out and setting: next, `COc1cccc(/C(C#N)=C/c2nc3c(N4CCOCC4)nc(Cl)nc3n2C)c1`: -7.18% (active); `NCCOc1ncccc1/C=C1\c2ccccc2-c2ccc(F)cc21`: 44.2% (inactive); `Cc1ccc2cccc(Oc3ccc(Nc4ncnc5onc(-c6ccccc6)c45)cc3)c2n1`: 89.4% (inactive).
On the same count and under the same terms, next, `CCN1C(=O)N(c2ccccc2)C2Nn3c(s/c(=C4\C(=O)N(C(C)C)c5ccccc54)c3=O)=NC21` (stereo not drawn): 99.7% (inactive); `c1ccc2c(c1)oc1cc3sccc3nc12`: 101% (inactive); `O=C1/C(=C/c2cccc(O)c2)COc2ccc(O)cc21`: 101% (inactive).
Same read-out and setting: the value for `CCOC(=O)C1=C(C)N=c2s/c(=C\c3ccccc3O)c(=O)n2C1c1ccc(OC)c2ccccc12` (stereo not drawn) was 10.4% (inactive).
Consider `Cn1c(/C=C(\C#N)c2ccccc2)nc2c(N3CCOCC3)nc(Cl)nc21`, for which the growth is -20% (active).
In the case of `O=S(=O)(Nc1ncccn1)c1ccc(NC2Nc3nc4ccccc4nc3S2)cc1` (stereo not drawn), the growth is 95.9% (inactive).
Still for that read-out and setting: the value for `COC(=O)C1(C)CCC[C@]2(C)[C@H]3C[C@H]4C(C(C)C)=C[C@]3(CC[C@@H]12)[C@H]1[C@@H]4[C@@H](OCC#CCN2CCOCC2)CC[C@@H]1OCC#CCN1CCOCC1` (stereo partly drawn) was 86.6% (inactive); that for `O=c1c2cc(F)ccc2sc2c(Nc3ccncc3)nc3ccccc3c12` was 75.3% (inactive); that for `O=C(Cc1ccccc1)NC(c1ccc(Cl)cc1)c1c(O)ccc2ccccc12` (stereo not drawn) was 54.1% (inactive).
Consider `Cc1c(-c2noc(-c3ccc([N+](=O)[O-])cc3)n2)no[n+]1[O-]`, for which the growth was 104% (inactive).
Regarding `Cc1cc2c(c(C)c1Cl)C(=O)/C(=C/c1cccc([N+](=O)[O-])c1)O2`, the growth is 95.8% (inactive).
The same measure, in the same setting: next, `CCN1C(=O)N(CC)C2C1NC(=S)N2/N=C/C=C/c1ccccc1OC` (stereo not drawn): 40.3% (inactive); `O=C1Nc2ccccc2/C1=C/c1cccs1`: 94.8% (inactive).
The same measure, in the same setting: next, `COC(=O)/C(=C\c1c(-c2ccccc2)[nH]c2ccccc12)S(C)(=O)=O`: -9.62% (active); `C#CCn1cc(C=C2C(=O)N(C)C(=O)N(C)C2=O)c2cc(Cl)ccc21`: 91.4% (inactive).
The same measure, in the same setting: the value for `COc1ccc2occ(C3=C(c4c[nH]c5ccccc45)C(=O)NC3=O)c2c1` was 33.9% (inactive); that for `O=C1/C(=C/c2ccc(O)cc2)COc2ccc(O)c(O)c21` was 47.4% (inactive); that for `N#C/C(=C\c1c(-c2ccccc2)[nH]c2ccccc12)C(=O)c1ccccc1` was 16% (inactive).
For the compound `CCCN1CCN(c2ccc3nc(-c4ccc5nc(-c6cc(OC)ccc6OC)[nH]c5c4)[nH]c3c2)CC1`, the growth was 111% (inactive).
The same measure, in the same setting: next, `O=C(NN1C(=O)CSC1c1ccc(Cl)cc1)c1[nH]c2ccc(F)cc2c1-c1ccccc1` (stereo not drawn): 94.6% (inactive).
Still for that read-out and setting: the value for `O=Cc1cc2ccccc2nc1Nc1nccs1` was 91.9% (inactive).
Still for that read-out and setting: the value for `COc1ccc(C2=Nn3c(NN)nnc3SC2)cc1` was 96% (inactive).
`COC(=O)/C(=C\c1c(C)[nH]c2ccccc12)S(=O)(=O)c1ccccc1`: the growth was -29.7% (active).
As for `COC(=O)C1(C)COP(=O)(Nc2ccc(OC)cc2)OC1` (stereo not drawn), the growth is 106% (inactive).
With `O=c1c2cccc(F)c2sc2c(N3CCNCC3)nc3ccccc3c12`, the growth was 34.8% (inactive).
In the case of `CCOc1ccc2nc(C)cc(Nc3ccc(Br)cc3)c2c1`, the growth is 117% (inactive).
Take `COc1cccc2c(=O)c3c(sc12)c(NCCCNCCO)nc1ccccc13`: the growth was 35.9% (inactive).
The same measure, in the same setting: the value for `O=c1c(-c2nc3ccccc3[nH]2)cc2ccccc2n1Cc1cn(Cc2ccc(N3CCOCC3)cc2)nn1` was 74.7% (inactive).
Same read-out and setting: next, `Nc1nc(-c2cnccn2)nn1-c1nc2ccccc2s1`: 99.3% (inactive); `COc1ccc(-c2cn3c(C(=O)Nc4ccccc4Cl)c(-c4ccccc4)c4c3n2CCCC4)cc1`: 114% (inactive); `NCCNc1nc2ccccc2c2c(=O)c3cc(F)cc(Cl)c3sc12`: 59.9% (inactive).
On to `CNCCNc1nc2ccccc2c2c(=O)c3cccc(OC)c3sc12`, for which the growth is 40.8% (inactive).
